IMPase inh: cell-permeable inhibitors of inositol monophosphatase (IMPase). CHO-M1 cells, IP1 accumulation, HTRF TR-FRET ratio. 120,000 tested, under 10 active. inhibition (IP1 accumulation), % at 46.1 µM; active = well fitted curve in the direction sought with a large enough effect in the signal ratio, not every such curve was filed as active; inconclusive = small, poorly fitted or top-dose-only effect, or a change in a side signal; inactive = no such curve, though single readings can be large or run the other way; the % refers to the signal ratio;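 note: cells stimulated with carbachol in lithium chloride buffer; plate controls were DMSO basal wells for no effect and reference inhibitor wells for full effect; higher means more IMPase inhibition seen as more IP1 and lower FRET ratio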
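Measured: the HTRF emission ratio (665/620 nm) plus the 620 nm donor channel, each fitted to the Hill equation to give AC50. Cells were CHO-M1 given compounds up to 46 uM and a 30 min carbachol stimulation at 37C.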
IMPase Li inh: membrane-permeable IMPase blocker, potentiated with lithium. CHO-M1 cells, IP1 TR-FRET (IP-One), carbachol + lithium. hit rate 0.35% among 210,000. Potency, µM (titrated, usually from 59.4 µM), inactives show at the top dose activity, negative = IMPase inhibition, most hits filed as inhibitors;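 note: IP1 builds up when IMPase is blocked and the TR-FRET signal falls; potency is the fitted concentration of half-maximal effect; plate controls were basal vehicle for no effect and high inhibitor control for full effect; nearly all actives have a fitted effect of over 50% in size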
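CHO-M1, 2000 cells/well, 16–30 h culture; cpd + low Li+, 30 min 37C; lysis with d2-IP1/Eu-anti-IP1 Ab, 10 min RT; TR-FRET 665/620 ratio and 620 channel; AC50 via Hill.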
HPGD block: HPGD (human) dehydrogenase inhibition | Potency, µM, for inactives: at the highest dose activity change, negative = inhibition, hits mostly inhibitors | hit rate 4.3% among 150,000 | purified HPGD, NADH fluorescence kinetic, PGE2 substrate | P15428; active = well fitted inhibition curve with a large enough effect, not every such curve was filed as active; inconclusive = small, poorly fitted or top-dose-only effect, or another doubt; inactive = no such curve, though single readings can be large or run the other way; note: potency is the fitted concentration of half-maximal effect
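20 nM HPGD preincubated 15 min at room temperature with compound in 50 mM Tris-HCl pH 8, 0.01% Tween 20. Started with 1 mM NAD+ and 30 uM prostaglandin E2; NADH fluorescence (360/450 nm) read 5 times over 30-s intervals, last minus first.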
15-hLO-2 inh: blocks human 15-lipoxygenase 2 activity; purified 15hLO-2, xylenol orange hydroperoxide absorbance; AID 881; hit rate 0.56% among 110,000; O15296; Potency, µM (highest dose often 57.1 µM), for the others: at the highest dose activity change, negative = inhibition, actives largely listed as inhibitors; note: potency is the fitted concentration of half-maximal effect; nearly all actives have a fitted effect of over 60% in size
Target sequence (O15296 whole entry, looked up): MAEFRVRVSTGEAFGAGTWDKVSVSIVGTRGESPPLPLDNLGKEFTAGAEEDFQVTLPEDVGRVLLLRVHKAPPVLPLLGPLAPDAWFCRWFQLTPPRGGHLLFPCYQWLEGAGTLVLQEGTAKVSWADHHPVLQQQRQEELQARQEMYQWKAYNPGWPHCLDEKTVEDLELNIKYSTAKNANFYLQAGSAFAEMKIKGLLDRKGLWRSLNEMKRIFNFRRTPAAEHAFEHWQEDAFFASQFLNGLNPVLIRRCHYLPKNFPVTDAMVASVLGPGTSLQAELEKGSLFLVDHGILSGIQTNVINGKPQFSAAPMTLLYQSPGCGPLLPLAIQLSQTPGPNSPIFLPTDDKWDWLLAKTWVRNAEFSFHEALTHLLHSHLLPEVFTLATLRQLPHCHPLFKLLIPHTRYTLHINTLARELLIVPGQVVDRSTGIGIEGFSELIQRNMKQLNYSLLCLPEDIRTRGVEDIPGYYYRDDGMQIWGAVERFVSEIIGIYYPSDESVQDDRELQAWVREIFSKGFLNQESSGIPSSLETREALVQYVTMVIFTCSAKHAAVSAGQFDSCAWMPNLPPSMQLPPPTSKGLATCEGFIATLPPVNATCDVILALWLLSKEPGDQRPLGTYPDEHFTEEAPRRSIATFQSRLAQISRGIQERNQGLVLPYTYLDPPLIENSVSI
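Read-out: hydroperoxide product oxidises ferrous iron, measured as xylenol orange complex via the 573-to-405 nm absorbance ratio after 30 min. Reaction: 50 nM enzyme, 15 min compound preincubation, 45 uM arachidonic acid, 90 min RT, Hepes pH 7.5 with Triton X-100.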
PNC inhibitor: inhibitors of perinucleolar compartment assembly; PC3M PTB-GFP, PNC prevalence imaging, 16 h; active compounds read low; activity change (PNC), negative = inhibition, % at 10 µM; hit rate 3.1% among 140,000;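 active = readout at or below -70, meaning at least 70% loss of cells showing the perinucleolar compartment, a nuclear body marking cancer cells; inconclusive = readout between -30 and a set limit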;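 note: plate controls were DMSO wells for no effect and camptothecin positive control wells for full effect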
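Compounds are pinned in duplicate onto adhered PC3M cells stably expressing GFP-tagged PTB and incubated 16 h at 37 C. Cells are then fixed, nuclei stained with Hoechst, and PNC-positive cells counted.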
12-hLO inh: blocks human 12-lipoxygenase activity; Potency, µM (highest dose often 57.1 µM), for the others: at the top dose activity change, negative = inhibition, hits mostly inhibitors; P18054; AID 1452; purified 12-hLO, xylenol orange hydroperoxide absorbance; hit rate 0.12% among 150,000; note: potency is the fitted concentration of half-maximal effect; nearly all actives have a fitted effect of over 55% in size
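Purified human 12hLO (150 nM final) was preincubated with compounds for 15 min at room temperature in 25 mM Hepes pH 7.0, 0.01% Triton X-100, then reacted with 40 uM arachidonic acid for 30 min. Hydroperoxide was detected with ferrous iron/xylenol orange.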
Starred values were filed as active, the others as inactive; ? = inconclusive; nt = not tested or not shown; [ ] = remark or other dose. Sampled rows, rich in hits. Any-hit rate of the full collection: about 5.4%. Unless noted, calls come from the whole dose curve; as a rule, active = well fitted curve in the direction sought with a large enough effect; inconclusive = small, poorly fitted or top-dose-only effect, or another doubt; inactive = no such curve, though single readings can be large; an effect the other way counts as inactive or inconclusive. Unless noted, % is set by controls: 0 for no effect and ±100 for the full control effect.

SMILES	IMPase inh	IMPase Li inh	HPGD block	15-hLO-2 inh	PNC inhibitor	12-hLO inh
CC(=O)Nc1nc(NC(C)=O)c2[nH]c(CO)nc2n1	nt	-6%	0%	-4%[11.4 µM]	nt	-1%[11.4 µM]
O=c1[nH]c(C2CCCN(S(=O)(=O)c3ccccc3)C2)nc2c1nnn2Cc1ccccc1 (stereo not given)	-8	26%[38.3 µM]	14µM*	-17%	?	-9%
c1ccc(Nc2nc(N3CCOCC3)nc(N3CCOCC3)n2)cc1	9	45%[38.3 µM]	0%	2%	-5	2%
CC(C)c1ccc(O)c(N)c1	8	20%[38.3 µM]	-21%	5µM*	17	?
O=C(c1cc2c(ccc3ccccc32)oc1=O)N1CCCC1	-7	-9%[38.3 µM]	?	-4%	-4	-3%
Cc1cccc2cc3c(nc12)SC(=NCC1CCCO1)N(Cc1ccco1)C3 (stereo not given)	6	nt	nt	-13%	-27	-27%
CCN=C(Nc1ccc2c(c1)OCO2)SC1CC(=O)N(c2ccccc2F)C1=O (stereo not given)	0	1%[38.3 µM]	-5%	2%	-17	-5%
CC=C1C2C=C(C)CC1(N)c1ccc(=O)[nH]c1C2 (stereo not given)	nt	10%	nt	nt	nt	nt
O=C(O)CCC(=O)N1CCc2cc(S(=O)(=O)Nc3ccc4c(c3)OCCO4)ccc21	3	-3%[38.3 µM]	25µM*	2%	19	1%
Cc1ccccc1NC(=O)CCN1CCCC1	nt	4%	nt	nt	nt	nt
CS(=O)(=O)CCCCN=C=S	nt	-7%	-10%	-2%	nt	0%
O=C(c1cnn2c(C(F)F)cc(-c3ccccc3)nc12)N1CCSCC1	-2	2%	10µM*	nt	-6	1%
CS(=O)(=O)N1CCC2(CCCN(Cc3cc(C(F)(F)F)cc(C(F)(F)F)c3)C2)CC1	nt	21%	-13%	8%	nt	0%
CC(=O)N(/N=C1\Sc2ccccc2C1=O)c1cccc(C)c1	17	53%[38.3 µM]	3.5µM*	-18%	?	-1%
O=C(NCc1ccco1)c1ccc(COc2ccc(Cl)cc2)cc1	nt	-12%	-24%	nt	-17	3%
Cc1ccc(C(=O)c2nocc2C(=O)c2cccs2)cc1	-5	27%[38.3 µM]	22µM*	5%	-20	-10%
NC=O	nt	-6%	-11%	-4%	nt	-4%
CC(=O)c1cccc(NC(=S)NC(=O)CC(C)(C)C)c1	2	-4%[38.3 µM]	16µM*	-16%	14	-4%
COc1ccccc1CNc1cc(-c2cccc(NS(C)(=O)=O)c2)ncn1	nt	-4%	-23%	-1%	nt	3%
CCOC(=O)c1c(CN2CCOCC2)n(-c2ccccc2)c2cc(Br)c(O)cc12	23	3%[38.3 µM]	-7%	16%	39	2%
COc1cc(/C=C(/C#N)c2nc3ccccc3[nH]2)ccc1OCC(=O)Nc1ccccc1C(C)C	-2	-10%[38.3 µM]	?	?	-86*	-4%
O=c1oc2ccccc2c(O)c1/C=C1\C=Nc2ccccc21	0	0%[38.3 µM]	2.2µM*	nt	49	-12%
Cc1ccc2[nH]c(-c3ccccc3)cc(=O)c2c1	4	-17%[38.3 µM]	?	-6%	-111*	-2%
CCCCNC(=O)Cc1c(O)c2ccccc2[nH]c1=O	6	30%[38.3 µM]	-25%	3%	-112*	8%
CCNCCCNCCCCNCCCNCC	-6	10%	-10%	48%	nt	10%
Nn1c(Cc2cccc3ccccc23)nnc1SC1CCOC1=O (stereo not given)	-11	14%[38.3 µM]	-7%	-1%	?	-3%
COc1ccc(CN(CCC(c2ccccc2)c2ccco2)C(=O)c2ccco2)cc1 (stereo not given)	-6	12%	28µM*	nt	2	-10%
Cn1c(-c2c(N)n(CCCc3ccccc3)c3nc4ccccc4nc23)nc2ccccc21	?	10µM*	?	19%	4	-24%
COCCOC(=O)c1c(C)oc2ccc(OCc3ccccc3)cc12	nt	-3%	-7%	nt	-114*	2%
